Assay results published in PubChem BioAssay AID651871 (Sanford-Burnham Center for Chemical Genomics, 2012).
“And” between values parts separate entries of the source, which are not always exact repeats. Identical values can stand only once.

Each compound was assayed on H9c2 (assay: protection of cardiomyocytes from stress damage, SAR follow-up, cell-based, panel, H9c2 and HL-1, ATP luminescence, set 2 (AID 651871;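 further: cells exposed to stressor for 2 h before ATP readout; reference of the scale not given here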)). Conditions: H9c2/HL-1 cardiomyocytes, 2-deoxyglucose stress, with 2-deoxyglucose; run 13, at 79 µM (top of the series).

Structure (SMILES)	activity (protection/inhibition)
COc1ccc2nc(-c3cc(OC)c(OC)c(OC)c3)cc(C(=O)NCC(=O)Nc3ccc(C(C)=O)cc3)c2c1	86.7%
COc1ccc2c(c1OC)C(=O)N1c3ccccc3C(=O)N(Cc3cccc(Cl)c3Cl)C21 (stereo not drawn)	81.4% and 89.7% and -5.69%
CCOC(=O)c1cccc(NC(=O)CNC(=O)c2cc(-c3cc(OC)c(OC)c(OC)c3)nc3ccccc23)c1	92.9%
